Records with an inconclusive call do not appear. Unmarked numbers belong to inactive results. The source made the active and inactive calls. The call rests on the fitted dose curve; in most records, active means well fitted curve in the direction sought with a large enough effect; inconclusive means small, poorly fitted or top-dose-only effect, or another doubt; inactive means no such curve, though single readings can be large; an effect the other way counts as inactive or inconclusive.

Assay [1] is described as follows: Quantitative High-Throughput drug screen in 47 multiple myeloma cell lines against the NCATS MIPE library collection: KMS26_JCRB cell viability assay (AID 1918975). Further: nearly all actives have a fitted effect of over 45% in size. Further: potency means the concentration at half of the fitted maximal effect.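 On viability (% of DMSO): 100% = DMSO-treated wells and 0% = wells with media only.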 In outline: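 Steps: seed 500 cells per well; pin-transfer MIPE 4.0 library; incubate 48 h at 37C, 5% CO2, humidified; add CellTiter-Glo, 5 min room temperature; read luminescence.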
Assay [2] can be described thus: Quantitative High-Throughput drug screen in 47 multiple myeloma cell lines against the NCATS MIPE library collection: MOLP8_DSMZ cell viability assay (AID 1918977). Further: nearly all actives have a fitted effect of over 45% in size. Further: potency means the concentration at half of the fitted maximal effect.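 On viability (% of control): 100% = DMSO-only wells and 0% = media-only wells without cells.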 In outline: (§1)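 Cells were exposed to library compounds for 48 hours, after which ATP was measured by CellTiter-Glo. Signal was taken as median relative luminescence units.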
The nature of assay [3]: Quantitative High-Throughput drug screen in 47 multiple myeloma cell lines against the NCATS MIPE library collection: OCIMY1_PLB cell viability assay (AID 1918979). Further: nearly all actives have a fitted effect of over 35% in size. Further: potency means the concentration at half of the fitted maximal effect.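 On viability: 100% = DMSO-only wells and 0% = cell-free media-only wells.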 In outline: as §1
Assay [4] in a line: Quantitative High-Throughput drug screen in 47 multiple myeloma cell lines against the NCATS MIPE library collection: MM1R_ATCC cell viability assay (AID 1918981). Further: nearly all actives have a fitted effect of over 35% in size. Further: potency means the concentration at half of the fitted maximal effect. In outline: as §1
The nature of assay [5]: Quantitative High-Throughput drug screen in 47 multiple myeloma cell lines against the NCATS MIPE library collection: LP1_DSMZ cell viability assay (AID 1918982). Further: nearly all actives have a fitted effect of over 35% in size. Further: potency means the concentration at half of the fitted maximal effect. In short, it runs like this: as §1
A short description of assay [6]: Quantitative High-Throughput drug screen in 47 multiple myeloma cell lines against the NCATS MIPE library collection: KMS28PE_JCRB cell viability assay (AID 1918983). Further: nearly all actives have a fitted effect of over 35% in size. Further: potency means the concentration at half of the fitted maximal effect. In short, it runs like this:
as §1

A short description of assay [7]: Quantitative High-Throughput drug screen in 47 multiple myeloma cell lines against the NCATS MIPE library collection: OCIMY7_PLB cell viability assay (AID 1918987). Further: potency means the concentration at half of the fitted maximal effect; nearly all actives have a fitted effect of over 65% in size. Particulars: OCI-MY7 myeloma viability, CellTiter-Glo ATP, 48 h; viability (% of DMSO): at 45.8 µM (top of the series). In outline:
as §1
In general terms: ATP-based viability assays read luminescence as a measure of living cells.

Assay [8] in a line: Quantitative High-Throughput drug screen in 47 multiple myeloma cell lines against the NCATS MIPE library collection: XG6_PLB cell viability assay (AID 1919865). Further: nearly all actives have a fitted effect of over 40% in size. Further: potency means the concentration at half of the fitted maximal effect.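 On viability (% of control): 100% = DMSO-only wells and 0% = media-only wells.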 In short, it runs like this: as §1
Assay [9] in a line: Quantitative High-Throughput drug screen in 47 multiple myeloma cell lines against the NCATS MIPE library collection: XG1_PLB cell viability assay (AID 1919866). Further: nearly all actives have a fitted effect of over 35% in size. Further: potency means the concentration at half of the fitted maximal effect. In outline:
as §1

The nature of assay [10]: Quantitative High-Throughput drug screen in 47 multiple myeloma cell lines against the NCATS MIPE library collection: NCIH929_DSMZ cell viability assay (AID 1918978). Further: nearly all actives have a fitted effect of over 35% in size. Further: potency means the concentration at half of the fitted maximal effect. In outline: as §1
Assay [11] in a line: Quantitative High-Throughput drug screen in 47 multiple myeloma cell lines against the NCATS MIPE library collection: MM1S_ATCC cell viability assay (AID 1918980). Further: nearly all actives have a fitted effect of over 45% in size. Further: potency means the concentration at half of the fitted maximal effect.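 On viability (% of control): 100% = wells with DMSO only and 0% = wells with media only.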 In short, it runs like this:
as §1

The nature of assay [12]: Quantitative High-Throughput drug screen in 47 multiple myeloma cell lines against the NCATS MIPE library collection: L363_DSMZ cell viability assay (AID 1918984). Further: nearly all actives have a fitted effect of over 40% in size. Further: potency means the concentration at half of the fitted maximal effect. The note with it: L363 myeloma viability, CellTiter-Glo ATP luminescence, 48 h; viability (% of control): at 45.8 µM (top of the series). In short, it runs like this:
as §1

Assay [13] in a line: Quantitative High-Throughput drug screen in 47 multiple myeloma cell lines against the NCATS MIPE library collection: OCIMY5_PLB cell viability assay (AID 1918988). Further: nearly all actives have a fitted effect of over 65% in size. Further: potency means the concentration at half of the fitted maximal effect. In short, it runs like this: as §1
Assay [14] in a line: Quantitative High-Throughput drug screen in 47 multiple myeloma cell lines against the NCATS MIPE library collection: OPM1_PLB cell viability assay (AID 1918989). Further: nearly all actives have a fitted effect of over 40% in size. Further: potency means the concentration at half of the fitted maximal effect.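 On viability (% of control): 100% = DMSO-only wells and 0% = media-only wells.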 In short, it runs like this:
as §1

The nature of assay [15]: Quantitative High-Throughput drug screen in 47 multiple myeloma cell lines against the NCATS MIPE library collection: SKMM1_PLB cell viability assay (AID 1919863). Further: nearly all actives have a fitted effect of over 35% in size. Further: potency means the concentration at half of the fitted maximal effect. The note with it: SKMM1 myeloma viability, CellTiter-Glo ATP, 48 h; viability: stronger effect = lower value. In outline: as §1
Assay [16] in a line: Quantitative High-Throughput drug screen in 47 multiple myeloma cell lines against the NCATS MIPE library collection: KMS34_JCRB cell viability assay (AID 1918985). Further: nearly all actives have a fitted effect of over 40% in size. Further: potency means the concentration at half of the fitted maximal effect. In short, it runs like this: as §1
A short description of assay [17]: Quantitative High-Throughput drug screen in 47 multiple myeloma cell lines against the NCATS MIPE library collection: MMM1_PLB cell viability assay (AID 1918976). In outline:
as §1

Assay [18] is described as follows: Quantitative High-Throughput drug screen in 47 multiple myeloma cell lines against the NCATS MIPE library collection: U266_ATCC cell viability assay (AID 1919864). In outline: as §1

Consider `COC(=O)[C@H](c1ccccc1Cl)N1CCc2sccc2C1`, for which the Potency result in assay [1], in [2], in [3], in assay [4], in assay [5] and in [6] was “inactive” throughout. Also, the Potency entry in [8] and in [9] was “inactive” throughout. The Potency in assay [7] is 20.9 µM (active).

For the compound `Cc1nc2c([nH]1)CCN(C(=O)c1ccc(NC(=O)c3ccccc3-c3ccccc3)cc1)c1ccccc1-2`, the Potency entry in assay [1], in [2], in assay [4], in [6] and in assay [9] was “inactive” each time.

Take `O=C(O)c1ccc(O)c2ncc(N3CCOCC3)cc12`: the Potency result in [1], in assay [3], in assay [6] and in [14] was “inactive” throughout. In addition, the Potency is 18.7 µM (active) in assay [10]; 23.5 µM (active) in [11]; 20.9 µM (active) in assay [5]; 20.9 µM (active) in [12]; 13.2 µM (active) in assay [13]; 18.7 µM (active) in assay [15].

Take `O=C(NCCCCN1CCOCC1)c1cc2ccccc2o1`: the Potency entry in assay [1], in [10], in [3], in [4], in [5] and in assay [6] was “inactive” in each case. Further, the Potency result in assay [16], in assay [8] and in assay [9] was “inactive” each time. Further, the viability in assay [15] is 115%.

For the compound `Cc1cn([C@@H]2C[C@@H](O)[C@H](CO)O2)c(=O)[nH]c1=O`, the Potency result in assay [1], in [2], in [3], in assay [11], in assay [4] and in assay [12] was “inactive” in each case. In addition, the Potency result in [13], in [14], in assay [8] and in assay [9] was “inactive” each time. In addition, in assay [15], the viability is 137%.

With `CC=C(C(=CC)c1ccc(O)cc1)c1ccc(O)cc1`, the Potency is 16.6 µM (active) in assay [17]; 11.8 µM (active) in assay [11]; 16.6 µM (active) in assay [13]; 18.7 µM (active) in assay [8]; 16.6 µM (active) in assay [9]. Moreover, the Potency entry in [2], in assay [10], in assay [3] and in assay [6] was “inactive” in each case.

For `Cc1cc2c(cc1C1(c3ccc(C(=O)O)cn3)CC1)C(C)(C)CCC2(C)C`, the Potency in assay [1] was 14.8 µM (active); in [3], 0.0015 µM (active); in assay [4], 6.62 µM (active). Further, the Potency result in assay [11] and in assay [18] was “inactive” each time.

For `FC(F)(F)c1ccc(C=Cc2nc(COc3ccc(CCCCn4ccnn4)cc3)co2)cc1`, the Potency in assay [1] is 0.0019 µM (active); in [6], 0.132 µM (active); in assay [12], 0.001 µM (active); in assay [13], 0.0166 µM (active); in assay [14] it was 0.187 µM (active).

Regarding `C[C@H](c1ccc(F)cc1CCCC(=O)O)N(c1cc(F)ccc1F)S(=O)(=O)c1ccc(Cl)cc1`, the Potency in assay [1] is 0.743 µM (active); in assay [10] it was 6.62 µM (active); in assay [11], 10.5 µM (active); in [7], 13.2 µM (active); in assay [13] it was 14.8 µM (active); in assay [8], 2.64 µM (active). Besides, the Potency entry in [3] is “inactive”.

Take `NCc1c[nH]c(=S)n1[C@H]1CCc2c(F)cc(F)cc2C1`: the Potency in [1] was 20.9 µM (active); in assay [2], 18.7 µM (active); in assay [11], 23.5 µM (active); in assay [4], 16.6 µM (active); in [6], 14.8 µM (active); in [16] it was 20.9 µM (active). The Potency in assay [13] is 9.35 µM (active); in assay [14], 18.7 µM (active); in assay [8] it was 18.7 µM (active). In addition, the Potency entry in assay [3] is “inactive”.

As to `CCn1c(-c2nonc2N)nc2cncc(CNC3CCNCC3)c21`, the Potency in [17] is 8.33 µM (active); in assay [2], 14.8 µM (active); in assay [11], 14.8 µM (active); in assay [4], 16.6 µM (active); in assay [6], 18.7 µM (active); in assay [13], 18.7 µM (active). Also, the Potency result in [5] and in [18] was “inactive” each time.

Turning to `CNC(=O)[C@H](CC1=CN=C2C=CCC=C12)NC(=O)[C@@H](CC(=O)NO)CC(C)C`, the Potency entry in [1], in assay [3], in assay [5] and in [14] was “inactive” each time. Besides, the Potency in assay [10] was 23.5 µM (active); in assay [11], 3.32 µM (active); in assay [12], 0.059 µM (active). Also, in [15], the viability was 109%.

Broadly, the viability is a read-out of living cells in per cent, often relative to untreated cells.
